PubChem BioAssay AID2289 (National Center for Advancing Translational Sciences (NCATS), 2010)
Screen size: about 340,000 compounds; about 3,300 (0.97%) were called active. About 9% were inconclusive and are not listed. The call rests on the fitted dose curve; in most records, active means well fitted inhibition curve with a large enough effect; inconclusive means small, poorly fitted or top-dose-only effect, or effect the other way; inactive means flat fitted curve, though single readings scatter. Some of the results follow.

Experiment: qHTS Assay for Modulators of miRNAs and/or Inhibitors of miR-21; further: nearly all actives have a fitted effect of over 55% in size
Conditions: HeLa miR-21-FLuc reporter, luciferase luminescence, 48 h; actives lower the signal
Procedure, shortened: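 Compounds were titrated across several concentrations (up to approximately 40 uM) and incubated 48 hours with HeLa miR-21-FLuc reporter cells (miR-21 target sequence downstream of FLuc, endogenous miR-21). Readout was firefly luciferase luminescence after lytic detection reagent.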
Potency means the concentration at half of the fitted maximal effect.

Potency, active:
COC(=O)/C(=C/c1cccc([N+](=O)[O-])c1)NC(=O)c1ccc(OC)cc1 5.21 µM
CCc1cc2c(SCC(=O)c3ccccc3)ncnc2s1 8.26 µM
Cc1ccccc1OCc1nc2ccccc2c(=O)n1N 16.5 µM
C/C(=N/NC(=O)c1ccoc1C)C12CC3CC(CC(C3)C1)C2 8.26 µM
CCC(NC(=O)c1ccccc1NC(=O)c1ccc(OC)cc1)C(=O)N1CCCC1 (configuration not stated) 6.56 µM
CCOC(=O)c1c(N)sc(-c2ccccc2)c1C 11.7 µM
COc1cccc2cc(-c3nnc(Nc4c(F)cccc4F)s3)c(=O)oc12 1.04 µM
Cc1nnc(SCc2nc(N)nc(Nc3ccccc3)n2)s1 11.7 µM
Cc1nn(-c2cccc(C(F)(F)F)c2)c(Cl)c1/C=N/Nc1cccc(C(=O)O)c1 0.104 µM
COc1ccc(/C=N/Nc2ccccn2)cc1O 7.36 µM
CC(=O)Nc1cccc(C(=O)N/N=C/c2ccccc2F)c1 2.07 µM
Cc1ccc(NC(=O)c2c(Cl)nc3ccccn23)cc1 2.93 µM
O=c1c2c3c(sc2nc(NCCO)n1Cc1ccco1)CCCCC3 16.5 µM
CN1CCc2c(sc(NC(=O)C3COc4ccccc4O3)c2C(N)=O)C1 (configuration not stated) 9.27 µM
Cc1cc(-c2ccc(Br)cc2)n[nH]1 13.1 µM
Cc1cc(N2CCOCC2)n2ncc(-c3ccc(Cl)cc3)c2n1 0.414 µM
Cc1cc(Cl)c2oc(C(=O)N(C)C(C)c3ccccn3)c(C)c2c1 (configuration not stated) 14.7 µM
CC(C)(C)n1cnc2cc(NC(=O)c3cccs3)ccc21 1.65 µM
C/C(=N\Nc1nc(-c2ccccc2)cs1)c1cccs1 8.26 µM
O=C(CSc1cccs1)Nc1cccc2ccccc12 10.4 µM
COc1ccc(C2CC(C)(c3ccc(OC)cc3)Nc3ccccc3N2)cc1 (configuration not stated) 7.36 µM
Brc1ccccc1OCCCn1cnc2ccccc21 1.85 µM
COc1ccc(NC(=S)NC(=O)c2ccc(Br)o2)cc1 3.29 µM
S=C(N=Nc1ccccc1)NNc1ccccc1 5.21 µM
CCOC(=O)c1ccccc1N/C=C/C(=O)c1cccs1 9.27 µM
Cc1nc(C#N)c(N/N=C/c2cccc(Cl)c2)o1 7.36 µM
CCc1ccc2oc(-c3cc(N=Cc4cccc(OC)c4O)ccc3O)nc2c1 0.656 µM
Cc1cccc(OCCn2c(=O)sc3ccccc32)c1 5.21 µM
CC(=O)N=C(N)Sc1nc2ccccc2[nH]1 2.33 µM
Cn1cc([N+](=O)[O-])c(C(=O)Nc2ccc(-c3nc4ccccc4o3)cc2)n1 7.36 µM
COc1ccccc1NC(=O)Nc1nc2ccc(S(N)(=O)=O)cc2s1 4.14 µM
CCOc1ccc(CNC(=O)c2ccc(NC(=O)c3nsc4ccccc34)cc2)cc1 1.85 µM
COc1ccc2nc3sc(C(=O)NCc4cccs4)c(N)c3cc2c1 1.31 µM
O=S(=O)(Cc1cc(-c2ccccc2Cl)no1)c1ccccc1 5.21 µM
CC(=O)c1ccc(Oc2ncnc3c2oc2ccccc23)cc1 0.927 µM
O=C(CSc1ncnc2ccccc12)c1ccc2c(c1)OCCO2 2.07 µM
COc1ccc(-c2c(C)c3ccc(O)cc3oc2=O)cc1 9.27 µM
COc1ccc(Nc2nc(N)nc(CSC(=S)N3CCCCC3)n2)cc1 14.7 µM
COc1ccc(-c2cc3ccc(OCC(C)=O)cc3oc2=O)cc1 0.656 µM
CCc1nn2c(=O)cc(COC(=O)c3cccs3)nc2s1 9.27 µM
CCOC(=O)c1cc(-c2ccccc2)sc1N 18.5 µM
O=C(Nc1ccc(N=Nc2ccccc2)cc1)c1ccccc1Cl 1.04 µM
C/C(=N\Nc1ccc(Cl)c(C(=O)O)c1)c1ccc[nH]1 14.7 µM
CCOc1ccc(N/C=C/C(=O)c2ccc(OC)c(OC)c2)cc1 9.27 µM
Cc1cccc(C)c1NC(=O)c1c[nH]c2ccccc12 3.69 µM
CCCOc1ccc(-c2csc(N)n2)cc1[N+](=O)[O-] 5.21 µM
Cc1ccc2cc(/C=N/Nc3ccc(C(=O)O)cc3)c(Cl)nc2c1 2.07 µM
CCCCC12CN3CCN(CC(C3)/C1=N\NC(=O)c1ccccc1N)C2 9.27 µM
CCc1ccc(N2C(=O)Cc3c2nc(N)c(C#N)c3N)cc1 16.5 µM
Oc1ccc(-c2csc(NCc3ccco3)n2)cc1 4.65 µM
O=C(Nc1ccc(-c2nc3ccccc3s2)c(OC(=O)c2ccccc2)c1)c1ccccc1 0.329 µM
O=C(Nc1ccccc1)OCc1cc(-c2ccccc2Cl)on1 11.7 µM
S=C(NCCc1ccccc1)NCCc1ccccc1 2.61 µM
Cc1ccc(-c2cc(C(=O)NC3CCCC3)no2)cc1 1.31 µM
CCOC(=O)N/N=C1\CCc2ccccc21 11.7 µM
c1ccc(CCn2nnc3ccccc32)cc1 14.7 µM
CC(=O)c1c(C)[nH]c(C(=O)Nc2ccc(Cl)cc2F)c1C 2.07 µM
CCc1ccc(OCC(=O)N2CCc3ccccc32)cc1 4.65 µM
Oc1ccc(/C=N/Nc2ccc(Cl)nn2)cc1O 13.1 µM
COc1ccc(N2Cc3ccccc3C2=NC(=O)c2cccc([N+](=O)[O-])c2)cc1 13.1 µM
CCn1cnc2cc(NCc3ccc(Br)cc3)ccc21 3.29 µM
Cc1c(C(=O)NC2CCCCC2)oc2ccc(F)cc12 13.1 µM
CC(C)n1cnc2cc(NCc3ccco3)ccc21 11.7 µM
Cc1ccc(C(=O)CCC2CCCCC2=O)cc1 (configuration not stated) 14.7 µM
COc1ccc(/C=C/c2ccncc2)cc1OC 16.5 µM
Cc1ccc(NC(=O)c2cnc3ccccc3n2)cc1C 1.31 µM
COc1cc(O)sc1C=Nc1ccc(Cl)cc1 7.36 µM
Cc1ccc2scc(N3CCCCC3C)c(=O)c2c1 (configuration not stated) 14.7 µM
Cc1cc(N/N=C/c2ccncc2)nc2ccccc12 5.85 µM
C=CCN1N=C(/C=C/c2ccc(OC)cc2)CCC1=O 14.7 µM
CCOC(=O)c1snc(C(=O)NC2CCCCC2)c1N 7.36 µM
COc1cc(C)ccc1OCCOc1ccccc1Cl 14.7 µM
CCC1CCCCN1CCCNC(=O)c1ccc2nc(N3CCC(C)CC3)sc2c1 (configuration not stated) 0.0656 µM
Cc1cccc(C(=O)OCC(=O)c2ccc3c(c2)OCO3)c1O 1.85 µM
O=C(N/N=C1/CC2C=CCC12)c1ccco1 (configuration not stated) 5.21 µM
COc1ccc(C(=O)Nc2ccccc2C(=O)O)cc1Cl 4.65 µM
CC1C2CC(C/C2=N/NC(=O)c2cccs2)C1(C)C (configuration not stated) 5.21 µM
COc1ccc(N/C=C\C(=O)c2ccc(C)cc2)cc1OC 14.7 µM
CSc1n[nH]c(-c2ccc(C(F)(F)F)cc2)n1 7.36 µM
CC(CNC(=O)c1ccc2c(c1)nc1n2CCOC1)c1ccccc1 (configuration not stated) 13.1 µM
CCn1ncc(/C=C/C(=O)c2ccccc2)c1C 5.21 µM
COc1ccccc1/C=C/C(=O)N1CCC(c2ccccc2)C1 (configuration not stated) 2.93 µM
O=C(O)c1ccccc1N/N=C/c1cc(Br)cc(Br)c1O 2.07 µM
CCOc1ccc(/C=N/Nc2ccccn2)cc1OC 5.21 µM
COc1nc(-c2ccccc2)nnc1-c1ccccc1 1.17 µM
O=S(=O)(Nc1ccc(-c2nc3cccnc3s2)cc1)c1cc(F)ccc1F 16.5 µM
Cc1cc(Cl)c2oc(C(=O)N(C)C3CCOC3)c(C)c2c1 (configuration not stated) 14.7 µM
O=C(Nc1ccccc1[N+](=O)[O-])C1COc2ccccc2O1 (configuration not stated) 3.29 µM
C/C(N)=C(/C#N)C(=O)CSc1ccccc1F 8.26 µM
O=C(N/N=C/c1ccc(N2CCOCC2)cc1)c1cccs1 3.29 µM
Cc1cc(C=C2C(=O)c3ccccc3C2=O)c(C)n1-c1cccc(C(=O)O)c1 11.7 µM
C=CCNC(=O)c1cc(-c2ccccc2O)on1 16.5 µM
CCOC(=O)c1c(C)[nH]c(C(=O)OCCOc2ccccc2C)c1C 1.85 µM
O=C(OCCOc1ccccc1)c1n[nH]c2ccccc12 1.47 µM
CN(C)c1ccc(/C=C2\CCCCC2=O)cc1 2.07 µM
COc1ccc(N=c2sc3ccccc3n2C)cc1 3.29 µM
CCc1ccccc1OCC(=O)Nc1ccc2c(c1)OCCO2 5.21 µM
COc1ccc2cc3cc(C(=O)N4CCCC(C)C4)oc3nc2c1 (configuration not stated) 1.04 µM
Clc1ccc(OCCSc2ncccn2)c(Br)c1 1.31 µM
COc1cc(OC)cc(C(=O)NCC(=O)OCc2nc3ccccc3s2)c1 0.464 µM
O=c1cc(-c2ccccc2)oc2ccc(O)cc12 3.29 µM
O=C(c1ccccc1)c1c(O)nc(-c2ccccc2)n(-c2ccccc2)c1=O 13.1 µM
CC(C)C(=O)OCC(=O)Nc1ccc(N=Nc2ccccc2)cc1 1.85 µM
Cc1nc2ccc(NC(=O)COc3ccccc3F)cc2s1 7.36 µM
COc1ccccc1NC(CC(=O)c1ccccc1)C(=O)OCC(=O)c1ccc(C)cc1 (configuration not stated) 1.47 µM
CCCCNc1nc(N)nc(-c2cc(Cl)ccc2O)n1 0.927 µM
Clc1ccc(/C=N/Nc2ncnc3nc[nH]c23)cc1 1.65 µM
